Values joined by “and” are separate entries in the source; they are usually repeats but may differ in a detail not shown here. Identical values can stand only once.
Legend:
Test in all cases: growth inhibition (% activity, log2 RLU normalised to DMSO / staurosporine); higher = more growth inhibition
Details in all cases: 33 µM
DIPGX29 = tested on: DIPGX29 (H3.3 K27M diffuse intrinsic pontine glioma line)
In short: (§1)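 In triplicate, pHGG cell lines and H9-derived neural stem cells were treated for 7 days at 37 °C, 5% CO2 with approved drugs at a single final concentration of about 33 μM, added by pin tool. CellTiter-Glo luminescence, after log2 transformation, was normalised on each plate to % activity between solvent and positive control wells. Growth inhibition is reported as the median across replicates.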

DIPGX37 = tested on: DIPGX37 (H3.3 K27M diffuse intrinsic pontine glioma line)
In short: as §1

DIPGX7 = tested on: DIPGX7 (H3.3 K27M diffuse intrinsic pontine glioma line)
In short: as §1

DIPGX9 = tested on: DIPGX9 (diffuse intrinsic pontine glioma line)
In short: as §1

HGGX39 = tested on: HGGX39 (paediatric high-grade glioma line)
In short: as §1

HGGX6 = tested on: HGGX6 (H3.3 G34R paediatric high-grade glioma line)
In short: as §1

HNSC = tested on: HNSC
In short: as §1

SUDIPGIV = tested on: SUDIPGIV (diffuse intrinsic pontine glioma line)
In short: as §1

SUDIPGVI = tested on: SUDIPGVI (diffuse intrinsic pontine glioma line)
In short: as §1

SUDIPGXIII = tested on: SUDIPGXIII (diffuse intrinsic pontine glioma line)
In short: as §1

Structure (SMILES): CCCCN(CCCC)CCCOC(=O)c1ccc(N)cc1
- growth inhibition (DIPGX29): 2.46%
- growth inhibition (DIPGX37): 2.29%
- growth inhibition (DIPGX7): 5.01%
- growth inhibition (DIPGX9): 2.44%
- growth inhibition (HGGX39): 6.95%
- growth inhibition (HGGX6): 5.63%
- growth inhibition (HNSC): 8.9%
- growth inhibition (SUDIPGIV): 1.64%
- growth inhibition (SUDIPGVI): 3.72%
- growth inhibition (SUDIPGXIII): -1.97%

Structure (SMILES): COc1cc(/C=C/C(=O)CC(=O)/C=C/c2ccc(O)c(OC)c2)ccc1O
- growth inhibition (DIPGX29): -0.948%
- growth inhibition (DIPGX37): 1.27%
- growth inhibition (DIPGX7): 1.4%
- growth inhibition (DIPGX9): 0.547%
- growth inhibition (HGGX39): 0.698%
- growth inhibition (HGGX6): 1.98%
- growth inhibition (HNSC): -1.04%
- growth inhibition (SUDIPGIV): -2.56%
- growth inhibition (SUDIPGVI): 0.323%
- growth inhibition (SUDIPGXIII): -11.1%

Structure (SMILES): CCN(CC)CCOC(=O)c1ccc(N)cc1
- growth inhibition (DIPGX29): 1.14%
- growth inhibition (DIPGX37): -1.44%
- growth inhibition (DIPGX7): 2.21%
- growth inhibition (DIPGX9): 1.17%
- growth inhibition (HGGX39): 3.11%
- growth inhibition (HGGX6): 0.874%
- growth inhibition (HNSC): 2.07%
- growth inhibition (SUDIPGIV): 1.58%
- growth inhibition (SUDIPGVI): 1.31%
- growth inhibition (SUDIPGXIII): 0.856%

Structure (SMILES): Fc1ccc([C@@H]2CCNC[C@H]2COc2ccc3c(c2)OCO3)cc1
- growth inhibition (DIPGX29): 1.88%
- growth inhibition (DIPGX37): 0.828%
- growth inhibition (DIPGX7): 1.44%
- growth inhibition (DIPGX9): -0.123%
- growth inhibition (HGGX39): -1.48%
- growth inhibition (HGGX6): 0.754%
- growth inhibition (HNSC): 54.9%
- growth inhibition (SUDIPGIV): -0.812%
- growth inhibition (SUDIPGVI): -0.542%
- growth inhibition (SUDIPGXIII): 1.2%

Structure (SMILES): CC(C)(C)NCC(O)c1ccc(O)c(CO)c1 (stereo not given)
- growth inhibition (DIPGX29): -2.88%
- growth inhibition (DIPGX37): -1.32%
- growth inhibition (DIPGX7): -0.0436%
- growth inhibition (DIPGX9): -1.85%
- growth inhibition (HGGX39): -1.15%
- growth inhibition (HGGX6): 1.2%
- growth inhibition (HNSC): -1.34%
- growth inhibition (SUDIPGIV): 1.26%
- growth inhibition (SUDIPGVI): -4.26%
- growth inhibition (SUDIPGXIII): 1.25%

Structure (SMILES): CS(=O)(=O)c1ccc(C2=C(c3ccccc3)C(=O)OC2)cc1
- growth inhibition (DIPGX29): -1.33%
- growth inhibition (DIPGX37): -0.751%
- growth inhibition (DIPGX7): -1.9%
- growth inhibition (DIPGX9): -1.51%
- growth inhibition (HGGX39): -1.94%
- growth inhibition (HGGX6): -2.78%
- growth inhibition (HNSC): -3.76%
- growth inhibition (SUDIPGIV): -4.83%
- growth inhibition (SUDIPGVI): -0.628%
- growth inhibition (SUDIPGXIII): 0.203%

Structure (SMILES): CN(C)CC/C=C1/c2ccccc2Sc2ccc(Cl)cc21
- growth inhibition (DIPGX29): -0.186%
- growth inhibition (DIPGX37): 0.387%
- growth inhibition (DIPGX7): 0.793%
- growth inhibition (DIPGX9): 0.131%
- growth inhibition (HGGX39): 0.989%
- growth inhibition (HGGX6): 2.17%
- growth inhibition (HNSC): -1.13%
- growth inhibition (SUDIPGIV): -1.17%
- growth inhibition (SUDIPGVI): -0.358%
- growth inhibition (SUDIPGXIII): -1.03%

Structure (SMILES): CCOC(=O)[C@H](CCc1ccccc1)N[C@@H](C)C(=O)N1[C@H](C(=O)O)C[C@@H]2CCC[C@@H]21
- growth inhibition (DIPGX29): -3.8%
- growth inhibition (DIPGX37): -1.96%
- growth inhibition (DIPGX7): -1.64%
- growth inhibition (DIPGX9): -2.68%
- growth inhibition (HGGX39): -4.08%
- growth inhibition (HGGX6): -5.1%
- growth inhibition (HNSC): 1.84%
- growth inhibition (SUDIPGIV): -2.04%
- growth inhibition (SUDIPGVI): -7.46%
- growth inhibition (SUDIPGXIII): -2.12%

Structure (SMILES): CN1CCC(=C2c3ccccc3CCc3sccc32)CC1
- growth inhibition (DIPGX29): 2.69%
- growth inhibition (DIPGX37): 1.01%
- growth inhibition (DIPGX7): 1.97%
- growth inhibition (DIPGX9): 2.15%
- growth inhibition (HGGX39): 7.57%
- growth inhibition (HGGX6): -1.66%
- growth inhibition (HNSC): 1.57%
- growth inhibition (SUDIPGIV): 3.73%
- growth inhibition (SUDIPGVI): -0.736%
- growth inhibition (SUDIPGXIII): 1.69%

Structure (SMILES): Nc1ccn([C@@H]2O[C@H](CO)[C@@H](O)C2(F)F)c(=O)n1
- growth inhibition (DIPGX29): 16.7% and 17.4%
- growth inhibition (DIPGX37): 13.6% and 13%
- growth inhibition (DIPGX7): 16.9% and 16.6%
- growth inhibition (DIPGX9): 20.2%
- growth inhibition (HGGX39): 20.4% and 20%
- growth inhibition (HGGX6): 13.5% and 14.1%
- growth inhibition (HNSC): 52.4% and 59.5%
- growth inhibition (SUDIPGIV): 41.6% and 46%
- growth inhibition (SUDIPGVI): 4.24% and 4.14%
- growth inhibition (SUDIPGXIII): 9.89% and 11.3%

Structure (SMILES): CC1(C)O[C@@H]2[C@@H](CO[C@@]3(COS(N)(=O)=O)OC(C)(C)O[C@@H]23)O1
- growth inhibition (DIPGX29): -3.02%
- growth inhibition (DIPGX37): -1.66%
- growth inhibition (DIPGX7): -1.31%
- growth inhibition (DIPGX9): -2.57%
- growth inhibition (HGGX39): -2.13%
- growth inhibition (HGGX6): -3.4%
- growth inhibition (HNSC): -3.88%
- growth inhibition (SUDIPGIV): -3.39%
- growth inhibition (SUDIPGVI): -3.08%
- growth inhibition (SUDIPGXIII): -0.599%

Structure (SMILES): Cc1cccc(N(C)C(=S)Oc2ccc3ccccc3c2)c1
- growth inhibition (DIPGX29): -3.14%
- growth inhibition (DIPGX37): -1.11%
- growth inhibition (DIPGX7): -2.16%
- growth inhibition (DIPGX9): -2.01%
- growth inhibition (HGGX39): -1.4%
- growth inhibition (HGGX6): -3.78%
- growth inhibition (HNSC): -3.49%
- growth inhibition (SUDIPGIV): -3.02%
- growth inhibition (SUDIPGVI): -3.26%
- growth inhibition (SUDIPGXIII): 0.248%

Structure (SMILES): O=C(O)COCCN1CCN(C(c2ccccc2)c2ccc(Cl)cc2)CC1 (stereo not given)
- growth inhibition (DIPGX29): 1.96%
- growth inhibition (DIPGX37): 2.21%
- growth inhibition (DIPGX7): 3.97%
- growth inhibition (DIPGX9): 2.72%
- growth inhibition (HGGX39): 4.64%
- growth inhibition (HGGX6): 3.15%
- growth inhibition (HNSC): 3.36%
- growth inhibition (SUDIPGIV): -0.252%
- growth inhibition (SUDIPGVI): 2.48%
- growth inhibition (SUDIPGXIII): 0.283%

Structure (SMILES): Oc1ncnc2[nH]ncc12
- growth inhibition (DIPGX29): -2.33%
- growth inhibition (DIPGX37): -1.9%
- growth inhibition (DIPGX7): -0.64%
- growth inhibition (DIPGX9): -2.61%
- growth inhibition (HGGX39): -3.77%
- growth inhibition (HGGX6): -3.6%
- growth inhibition (HNSC): -5.63%
- growth inhibition (SUDIPGIV): -3.97%
- growth inhibition (SUDIPGVI): -6.47%
- growth inhibition (SUDIPGXIII): 0.643%

Structure (SMILES): C=C1[C@H](CO)[C@@H](O)C[C@@H]1n1cnc2c(=O)[nH]c(N)nc21
- growth inhibition (DIPGX29): -0.461%
- growth inhibition (DIPGX37): 0.828%
- growth inhibition (DIPGX7): -0.963%
- growth inhibition (DIPGX9): 1.66%
- growth inhibition (HGGX39): 0.038%
- growth inhibition (HGGX6): 2.68%
- growth inhibition (HNSC): 0.984%
- growth inhibition (SUDIPGIV): -0.629%
- growth inhibition (SUDIPGVI): 0.432%
- growth inhibition (SUDIPGXIII): 2.42%

Structure (SMILES): CCCCCCCCCC(=O)NC1C(Oc2c3cc4cc2Oc2ccc(cc2Cl)C(OC2OC(CO)C(O)C(O)C2NC(C)=O)C2NC(=O)C(NC(=O)C4NC(=O)C4NC(=O)C(Cc5ccc(c(Cl)c5)O3)NC(=O)C(N)c3ccc(O)c(c3)Oc3cc(O)cc4c3)c3ccc(O)c(c3)-c3c(OC4OC(CO)C(O)C(O)C4O)cc(O)cc3C(C(=O)O)NC2=O)OC(CO)C(O)C1O (stereo not given)
- growth inhibition (DIPGX29): -0.31%
- growth inhibition (DIPGX37): 0.115%
- growth inhibition (DIPGX7): 0.155%
- growth inhibition (DIPGX9): 0.4%
- growth inhibition (HGGX39): -1.12%
- growth inhibition (HGGX6): -0.793%
- growth inhibition (HNSC): 0.958%
- growth inhibition (SUDIPGIV): -1.1%
- growth inhibition (SUDIPGVI): 0.462%
- growth inhibition (SUDIPGXIII): 2.06%
